Data reported in article doi:10.1101/2024.03.05.583629.

These sequences were tested against pT7_6His-AlfaTag-HOXD13 (human, UniProt P35453 263-343) (assay: PADIT-seq). Details: dsDNA, one strand shown.
Chain of pT7_6His-AlfaTag-HOXD13 (P35453 263-343): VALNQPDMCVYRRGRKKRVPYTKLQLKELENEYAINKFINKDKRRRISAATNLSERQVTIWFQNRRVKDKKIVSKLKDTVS
For “CTCGAGGATATCAAGATCTGGCCTCGGCTTTTTACCGGGAACCTCTAGCTAGCCGACTCACTATAGGGATAATCGCCCTGAGCAAAGACC”, the binding signal was 0.978 ± 0.0873 log2FC. “CTCGAGGATATCAAGATCTGGCCTCGGCCGAATAAAAGGAACCTCTAGCTAGCCGACTCACTATAGGGATAATCGCCCTGAGCAAAGACC” was tested, and the binding signal was 1.27 ± 0.0923 log2FC. “CTCGAGGATATCAAGATCTGGCCTCGGCCTTTTACAGGGAACCTCTAGCTAGCCGACTCACTATAGGGATAATCGCCCTGAGCAAAGACC” showed a binding signal of 2.83 ± 0.0828 log2FC. Sequence “CTCGAGGATATCAAGATCTGGCCTCGGCGTTTTAGTCGGAACCTCTAGCTAGCCGACTCACTATAGGGATAATCGCCCTGAGCAAAGACC” has a binding signal of -0.506 ± 0.12 log2FC. “CTCGAGGATATCAAGATCTGGCCTCGGCCTTCTAAAAGGAACCTCTAGCTAGCCGACTCACTATAGGGATAATCGCCCTGAGCAAAGACC” gave a binding signal of 0.087 ± 0.127 log2FC. With “CTCGAGGATATCAAGATCTGGCCTCGGCTTTTTAAACGGAACCTCTAGCTAGCCGACTCACTATAGGGATAATCGCCCTGAGCAAAGACC” the binding signal was 1.28 ± 0.101 log2FC. “CTCGAGGATATCAAGATCTGGCCTCGGCGCGTGGCCAGGAACCTCTAGCTAGCCGACTCACTATAGGGATAATCGCCCTGAGCAAAGACC” gave a binding signal of -1.04 ± 0.128 log2FC. For “CTCGAGGATATCAAGATCTGGCCTCGGCACTGTAAAAGGAACCTCTAGCTAGCCGACTCACTATAGGGATAATCGCCCTGAGCAAAGACC”, the binding signal was 1.95 ± 0.0803 log2FC. Work on “CTCGAGGATATCAAGATCTGGCCTCGGCTAGATAAAAGGAACCTCTAGCTAGCCGACTCACTATAGGGATAATCGCCCTGAGCAAAGACC” yielded a binding signal of 0.188 ± 0.107 log2FC. “CTCGAGGATATCAAGATCTGGCCTCGGCGTGGTAAAAGGAACCTCTAGCTAGCCGACTCACTATAGGGATAATCGCCCTGAGCAAAGACC” gave a binding signal of 1.02 ± 0.077 log2FC. In the case of “CTCGAGGATATCAAGATCTGGCCTCGGCCGAGTAAAAGGAACCTCTAGCTAGCCGACTCACTATAGGGATAATCGCCCTGAGCAAAGACC”, the binding signal is reported as 0.186 ± 0.114 log2FC. “CTCGAGGATATCAAGATCTGGCCTCGGCCTTTTAACCGGAACCTCTAGCTAGCCGACTCACTATAGGGATAATCGCCCTGAGCAAAGACC” was tested, and the binding signal was 1.24 ± 0.0724 log2FC. For “CTCGAGGATATCAAGATCTGGCCTCGGCATTTTACATGGAACCTCTAGCTAGCCGACTCACTATAGGGATAATCGCCCTGAGCAAAGACC”, the binding signal was 2.14 ± 0.0807 log2FC. “CTCGAGGATATCAAGATCTGGCCTCGGCCGCCCATTTGGAACCTCTAGCTAGCCGACTCACTATAGGGATAATCGCCCTGAGCAAAGACC” gave a binding signal of -0.832 ± 0.113 log2FC. “CTCGAGGATATCAAGATCTGGCCTCGGCCCAGTAAAAGGAACCTCTAGCTAGCCGACTCACTATAGGGATAATCGCCCTGAGCAAAGACC” gave a binding signal of 2.32 ± 0.0885 log2FC. “CTCGAGGATATCAAGATCTGGCCTCGGCATTTTAAGTGGAACCTCTAGCTAGCCGACTCACTATAGGGATAATCGCCCTGAGCAAAGACC” showed a binding signal of 1.18 ± 0.0951 log2FC. With “CTCGAGGATATCAAGATCTGGCCTCGGCAGTATAAAAGGAACCTCTAGCTAGCCGACTCACTATAGGGATAATCGCCCTGAGCAAAGACC” the binding signal was 1.92 ± 0.0665 log2FC. With “CTCGAGGATATCAAGATCTGGCCTCGGCATTTTACGAGGAACCTCTAGCTAGCCGACTCACTATAGGGATAATCGCCCTGAGCAAAGACC” the binding signal was 3.41 ± 0.0937 log2FC. “CTCGAGGATATCAAGATCTGGCCTCGGCCTTATAAAAGGAACCTCTAGCTAGCCGACTCACTATAGGGATAATCGCCCTGAGCAAAGACC” showed a binding signal of 2.88 ± 0.0949 log2FC. Sequence “CTCGAGGATATCAAGATCTGGCCTCGGCCTTTTAGGTGGAACCTCTAGCTAGCCGACTCACTATAGGGATAATCGCCCTGAGCAAAGACC” has a binding signal of 0.366 ± 0.0957 log2FC. “CTCGAGGATATCAAGATCTGGCCTCGGCGTTTTATTTGGAACCTCTAGCTAGCCGACTCACTATAGGGATAATCGCCCTGAGCAAAGACC” showed a binding signal of 2.98 ± 0.0869 log2FC. With “CTCGAGGATATCAAGATCTGGCCTCGGCATTTTATGCGGAACCTCTAGCTAGCCGACTCACTATAGGGATAATCGCCCTGAGCAAAGACC” the binding signal was 2.23 ± 0.0779 log2FC. “CTCGAGGATATCAAGATCTGGCCTCGGCGACCTAAAAGGAACCTCTAGCTAGCCGACTCACTATAGGGATAATCGCCCTGAGCAAAGACC” showed a binding signal of -0.787 ± 0.0956 log2FC. In the case of “CTCGAGGATATCAAGATCTGGCCTCGGCTTTTTAACGGGAACCTCTAGCTAGCCGACTCACTATAGGGATAATCGCCCTGAGCAAAGACC”, the binding signal is reported as 1.89 ± 0.0968 log2FC. “CTCGAGGATATCAAGATCTGGCCTCGGCCCGCCACGCGGAACCTCTAGCTAGCCGACTCACTATAGGGATAATCGCCCTGAGCAAAGACC” gave a binding signal of -1.05 ± 0.125 log2FC. “CTCGAGGATATCAAGATCTGGCCTCGGCATGTTAAAAGGAACCTCTAGCTAGCCGACTCACTATAGGGATAATCGCCCTGAGCAAAGACC” gave a binding signal of 1.48 ± 0.0814 log2FC. In the case of “CTCGAGGATATCAAGATCTGGCCTCGGCACATTAAAAGGAACCTCTAGCTAGCCGACTCACTATAGGGATAATCGCCCTGAGCAAAGACC”, the binding signal is reported as 2.06 ± 0.09 log2FC. For “CTCGAGGATATCAAGATCTGGCCTCGGCCTACTAAAAGGAACCTCTAGCTAGCCGACTCACTATAGGGATAATCGCCCTGAGCAAAGACC”, the binding signal was 1.25 ± 0.0954 log2FC. “CTCGAGGATATCAAGATCTGGCCTCGGCCTTTTAAATGGAACCTCTAGCTAGCCGACTCACTATAGGGATAATCGCCCTGAGCAAAGACC” showed a binding signal of 2.36 ± 0.0747 log2FC.
